About 4,400 (1.3%) of roughly 330,000 compounds were called active. The list comes from a sample in which actives are over-represented; it also holds similar structures and randomly drawn compounds. A number with no mark means an inactive call.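 The calls were made as follows: active = growth inhibition of the mutant yeast at or above 50%; inactive = the rest.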

The nature of this assay: growth inhibition of tim23-1 ts yeast – luminescence, uHTS, primary screen (AID 463212).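 Also: temperature-sensitive mutant grown at 25 °C; plate controls were DMSO-treated mutant yeast for no effect and medium wells lacking yeast for full effect.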 As to conditions: S. cerevisiae tim23-1 growth, BacTiter-Glo luminescence, 24 h; at 20 µM; active compounds read high.
By inhibition is commonly meant the drop in the measured response relative to a control, in per cent. For `Cn1nc(C(F)(F)F)cc1C(=O)O`, the inhibition was -3.37%.

For the compound `CCOc1ccc(CCNC(=O)CCc2nnc3ccc(N4CCCC4)nn23)cc1OCC`, the inhibition is 10.2%.

Regarding `S=C(NNC(=S)NC1CC2C=CC1C2)NC1CC2C=CC1C2` (stereo not given), the inhibition is 6.32%.

Turning to `CC(=O)N/C(=C/c1ccc(OC(F)F)cc1)C(=O)O`, the inhibition is 0.72%.

As for `Cc1cc(NC(=O)c2ccc(F)cc2)ccc1NC(=O)c1ccco1`, the inhibition is 13.5%.

On to `O=C(NC1CCCCCC1)C1CCN(C(=O)c2ccc(Cl)cc2)CC1`, for which the inhibition was 15.7%.

Consider `COC(=O)c1c(NC(=O)CCN2CCOCC2)sc2c1CCCC2`, for which the inhibition is 26%.

As to `Cc1nnc(SCC(=O)N(C(C)C)C(C)C)nc1C`, the inhibition was 8.73%.

On to `CC(=O)Nc1ccc(Nc2cc(C)nc(Nc3ccc(NC(C)=O)cc3)n2)cc1`, for which the inhibition is 8.84%.

For the compound `CC(C)(C)c1ccc(OC2=CS(=O)(=O)c3ccccc32)cc1`, the inhibition is 20.4%.

For the compound `CCn1c(SCc2cccc(C(=O)O)c2)nnc1-c1ccc(Cl)cc1`, the inhibition is 10.3%.

Consider `Cc1ccccc1N1C(=O)C(Oc2ccc(Cl)cc2)C1CNCC1CCCO1` (stereo not given), for which the inhibition was 32.6%.

Regarding `COC(C/C=C/C(=O)[C@@H](C)OCc1ccccc1)OC`, the inhibition is 56.2% (active).

On to `CSc1ccccc1NC(=O)c1cc(C2CC2)on1`, for which the inhibition is 15.5%.

With `COc1ccc(CNC(=O)/C(C#N)=C/c2cccc(OC)c2OC)cc1`, the inhibition was 71.3% (active).

On to `CC(C)(C)c1ccc(Oc2ccc(N)cc2)cc1`, for which the inhibition was 60.7% (active).

For `NS(=O)(=O)c1ccc(CCNS(=O)(=O)c2cccc3cccnc23)cc1`, the inhibition is 11.4%.

With `O=C(NCc1ccccc1Cl)C1CCCO1` (stereo not given), the inhibition was 3.86%.

As to `COC(=O)c1c(NC(=O)COc2ccc(Cl)cc2Cl)sc2c1CC(C)(C)NC2(C)C`, the inhibition was 60.1% (active).

As for `CCNC(=O)NC(=O)C(C)OC(=O)c1cc(S(=O)(=O)N2CCCCCC2)ccc1OC` (stereo not given), the inhibition is 19.4%.

Regarding `Fc1ccc(-c2ccc(NCCN3CCOCC3)nn2)cc1`, the inhibition was -3.29%.

Regarding `CCOc1cccc(NC(=O)Cn2nc(-c3ccc4c(c3)OCCO4)ccc2=O)c1`, the inhibition was -11.4%.

With `COc1cc(/C=C2\SC(=O)NC2=O)ccc1OCc1ccc(Cl)nc1`, the inhibition is -2.95%.

In the case of `CSCC[C@H](NC(=O)N1CCn2c1nc1ccccc12)C(=O)NCc1ccc2c(c1)OCO2`, the inhibition is -0.587%.

As to `CCSC1(SCC)N=C(N)C2(C#N)C(c3ccccc3)NC(C)=CC12C#N` (stereo not given), the inhibition was 9.77%.

Take `Cc1ccc(N=Cc2c(O)n(-c3nccs3)c(=O)c3ccccc23)c(C)c1`: the inhibition was -3.15%.

For the compound `Cc1c(CN2CCC(n3nccc3NC(=O)CCc3ccccc3)CC2)cnn1C`, the inhibition was 3.04%.

Take `Cc1[nH][nH]c(=O)c1C(c1ccc(-c2ccc(Cl)cc2)o1)c1c(C)[nH][nH]c1=O`: the inhibition is 84.6% (active).

As to `CCN(CC)CC(=O)Nc1sc2c(c1C(=O)c1ccccc1C)CCC2`, the inhibition is 32.5%.

For the compound `CC(=O)N1CC(=O)N(CC(=O)Nc2ccc(Br)cc2)C1=S`, the inhibition was 10.5%.

In the case of `CCN(CC(=O)Nc1ccc(OC)cc1)C(=O)CSCc1ccc(C)cc1`, the inhibition was 25%.

On to `CCN(CC(=O)Nc1cc(Cl)ccc1C)C(=O)CSCc1ccccc1`, for which the inhibition is 18.4%.

As for `CC(C)NC(=O)/C(C#N)=C\c1ccc(N(C)C)c(Br)c1`, the inhibition is 61% (active).

With `O=C1C(=O)N(CCCO)C(c2ccccc2)/C1=C(\O)c1ccc(Br)cc1` (stereo not given), the inhibition was 6.61%.

As for `CCCCC(CC)CNC(=O)CCCCn1c(=O)[nH]c2ccsc2c1=O` (stereo not given), the inhibition is -5.06%.

In the case of `CCOC(=O)Cc1cc(=O)[nH]c(/N=C(\N)Nc2ccc(OC)cc2)n1`, the inhibition was -4.74%.

In the case of `CCN1C(=O)/C(=C2\SC(N3CCCCC3)=NC2=O)c2ccccc21`, the inhibition was 54.8% (active).

Regarding `CCCc1[nH]nc2c1C(c1ccc(OC(=O)c3ccco3)cc1)C(C#N)=C(N)O2` (stereo not given), the inhibition was -11.4%.

As to `CCCNc1ncnc2sc(C)c(C)c12`, the inhibition is 58.6% (active).

For `O=S(=O)(Nc1nccs1)c1ccc2c(c1)OCCO2`, the inhibition was 12.7%.

`Cc1ccc2nc(/C(C#N)=C\c3ccc(OC(=O)c4cccs4)cc3)[nH]c2c1`: the inhibition is -4.69%.

With `CC(=C/c1ccccc1)/C=N/NC(=O)c1cc(C)oc1C`, the inhibition is -0.867%.

In the case of `O=C(c1cc(-c2ccc(O)cc2)on1)N1CCOCC1`, the inhibition is 12.7%.

On to `Cc1ccc(S(=O)(=O)NC(C)C(=O)NCc2ccc(Cl)cc2)cc1` (stereo not given), for which the inhibition was -2.23%.

As to `COc1ccc(CN2CCCCC2C)cc1OC` (stereo not given), the inhibition is 10.1%.

In the case of `CC(CC(=O)N1CCN(c2ccccc2)CC1)S(=O)(=O)c1ccc2c(c1)NC(=O)CS2` (stereo not given), the inhibition was -6.88%.

Consider `Cc1ccc(S(=O)(=O)NC(=O)N2CCCN(Cc3ccc(F)cc3)CC2)cc1`, for which the inhibition was -9.12%.

For `Cc1ccc2nc(Nc3ccccc3)cc(C)c2c1`, the inhibition was 57.6% (active).

For the compound `O=C(Nc1nnc(CCOCCOCCc2nnc(NC(=O)c3ccco3)s2)s1)c1ccco1`, the inhibition was -4.68%.

In the case of `O=C(COc1ccc([N+](=O)[O-])cc1Cl)Nn1cnnc1`, the inhibition is 6.97%.

`N/C(=N\OC(=O)CCCC(=O)O)c1ncc(C(F)(F)F)cc1Cl`: the inhibition was 9.72%.

On to `CCCc1c(C(=O)O)cnn1-c1ccc(Cl)cc1`, for which the inhibition was 13.8%.

For `CNC(=O)COc1ccc(S(=O)(=O)Nc2ccccc2)cc1`, the inhibition was 8.77%.

In the case of `Cc1ccc(C2=C/C(=C\c3cccnc3)C(=O)O2)cc1`, the inhibition is 33.4%.

For `COc1ccc(OCCn2ccnc2C)cc1`, the inhibition was -7.96%.

For the compound `COC(=O)c1cc2occc2n1Cc1nc(-c2ccccc2C)oc1C`, the inhibition is 4.08%.

In the case of `O=C1OCCN1C(=O)[C@H]1[C@H](c2ccccc2)C(c2ccc(F)cc2)=NN1c1ccccc1`, the inhibition was 49.4%.

`Cc1ccc(CNC(=O)c2cccnc2Cl)cc1`: the inhibition is -14.6%.

As to `Cc1ccc(-c2nn(C(C)(C)C)c3ncnc(N)c23)cc1`, the inhibition was 57.5% (active).

In the case of `CC(C)OC(=O)Cn1nc(C(F)(F)F)c2c1CCCC2`, the inhibition was -5.77%.

`CCN=c1sc(C(=O)Nc2ccccc2)c(C)n1CC`: the inhibition is -9.39%.

Take `CCn1cc(C(=O)NC2CCCCCC2)c(=O)c2cc(S(=O)(=O)N3CCCCC3)ccc21`: the inhibition was 12.1%.

Consider `CCCCOc1ccc(C(=O)NCC(=O)OCC(=O)c2c(N)n(C)c(=O)n(C)c2=O)cc1`, for which the inhibition is 7.23%.

In the case of `O=C1NC(c2ccccc2)Oc2ccccc21` (stereo not given), the inhibition was 22.9%.

On to `CCC(=O)N1CCC(C(N)=O)(N2CCCCC2)CC1`, for which the inhibition was -3.89%.

For `O=C(/C(=C/c1cccc(Cl)c1)c1nc2ccccc2[nH]1)c1ccccc1`, the inhibition is 44.9%.

With `CCc1ccccc1NC1c2ccccc2C(=O)N1c1cccnc1` (stereo not given), the inhibition is -9.01%.

Consider `CC1CCCCC1NC(=O)C1CCCN1S(=O)(=O)c1cccc2nsnc12` (stereo not given), for which the inhibition is 6.89%.

As to `COc1ccc(C(=O)Nc2ccccc2C(=O)N/N=C/c2ccc(O)c(OC)c2)cc1`, the inhibition is 96% (active).

For `CC(=O)c1c(C)[nH]c(C(=O)CN2C(=O)NC(C)(C)C2=O)c1C`, the inhibition is -12.9%.

Consider `Cc1cc(=O)cc(C)n1-c1ccc(Cl)c(Cl)c1`, for which the inhibition was 1.14%.

Turning to `COc1ccc(NC(=O)CSc2nc(NS(=O)(=O)c3ccc(C)cc3)cc(=O)[nH]2)cc1`, the inhibition was 2.94%.

For the compound `CC(=O)O[C@H]1CC[C@@]2(C)[C@@H](CC[C@@H]3[C@@H]2CC[C@]2(C)[C@@H](C(C)(C)O)C[C@@H]32)C1`, the inhibition was 28.2%.

In the case of `CCSc1sc(CC)cc1C=O`, the inhibition was -3.29%.

On to `COc1cccc(NC(=O)COC(=O)CCOc2ccccc2OC)c1`, for which the inhibition was 8.9%.

In the case of `CCOC(=O)C1CSC(CC(=O)Nc2ccc(OCC)cc2)C(=O)N1` (stereo not given), the inhibition was 4.52%.

For `CCCn1c(=O)c(C(=O)Nc2cc(C)ccn2)c(O)c2ccccc21`, the inhibition was 13.4%.

With `CC(=NCc1ccco1)C1=C(O)c2ccccc2C1=O`, the inhibition was 50.3% (active).

Take `Cc1cccc(NC(=S)Nc2ccc3cn[nH]c3c2)c1`: the inhibition is -3.63%.

Regarding `CCCCC(CC)CNC(=O)C(=O)C1C(=O)Nc2ccccc21` (stereo not given), the inhibition was 51.7% (active).

With `O=C(COC(=O)/C(=C/c1cccs1)c1cccs1)NCc1ccccc1Cl`, the inhibition was 24%.

For the compound `O=C(CC(O)(C(F)(F)F)C(F)(F)F)Nc1ccc(Cl)c(Cl)c1`, the inhibition was 90.6% (active).

`O=C1Nc2ccccc2/C1=C/c1ccnc2ccccc12`: the inhibition is 51.2% (active).

In the case of `C[C@H]1CC[C@]2(O[C@@H](CCO)C[C@@H](O)[C@@H]2O)O1`, the inhibition was 23.4%.

On to `COc1ccc(CS(=O)/C(Cl)=C(/Cl)C(=O)Nc2ccc(OC)nc2)cc1` (stereo not given), for which the inhibition is 85.7% (active).

Turning to `Cc1cccc(NC(=O)Nc2cccc(Oc3c(F)c(F)c(F)c(F)c3F)c2)c1`, the inhibition was 17%.

Turning to `O=C(Nc1cccc(-c2nc3ncccc3o2)c1)c1ccco1`, the inhibition is 4.7%.

On to `O=C(O)c1ccc(N/N=C/c2cn(-c3ccccc3)nc2-c2cccs2)cc1`, for which the inhibition is 40.4%.

`COc1ccc(-n2c(SCC(=O)Nc3ccc4c(c3)OCO4)nnc2C(C)N2CCCCC2)cc1` (stereo not given): the inhibition is 0.001%.

As to `O=C(Nc1ccc(NC(=O)c2cccs2)cn1)c1ccco1`, the inhibition was 17.2%.

For `Cc1ccccc1OCC(=O)Nc1ccc(N2CCN(C(=O)C(C)C)CC2)c(Cl)c1`, the inhibition was 52.8% (active).

Regarding `O=C(c1ccc(S(=O)(=O)NCc2ccco2)cc1)N1CCN(c2ccccc2)CC1`, the inhibition was 19.3%.

As to `CC(=O)Nc1ccc(S(=O)(=O)NC2(C(F)(F)F)C(=O)NC(C)=C2C#N)cc1` (stereo not given), the inhibition was 10.8%.

For the compound `COc1cccc(CNC(=O)C2CCCN(S(=O)(=O)N3CC(C)CC(C)C3)C2)c1` (stereo not given), the inhibition was 27.8%.

As for `CC(C(=O)Nc1ccccc1-c1ccccc1)N1CCOCC1` (stereo not given), the inhibition is 7.67%.

For the origin of these results see PubChem BioAssay AID463212 (Sanford-Burnham Center for Chemical Genomics, 2010).
